Experimental data from PubChem BioAssay (NCATS).
Records with an inconclusive call do not appear. The source made the active and inactive calls. The call rests on the fitted dose curve; in most records, active means well fitted inhibition curve with a large enough effect; inconclusive means small, poorly fitted or top-dose-only effect; inactive means flat fitted curve, though single readings scatter. Where a SMILES comes first, the peptide text is derived from it. [ ]: non-standard residue; d: D form.

Tests used:
CRL-7250 = normal cell line; experiment: Cytotoxic Profiling of Annotated Libraries Using Quantitative High-Throughput Screening (AID 1296008); conditions: Five cell lines viability, CellTiter-Glo ATP luminescence, 48-72 h; max response: stronger effect = lower value; on max response: on the % scale 0 is the no-effect control and ±100 the full control effect
Outline: (§1)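 Cytotoxicity was measured as CellTiter-Glo ATP luminescence, read after 10 min at room temperature. Compound treatment of the cells lasted 48 or 72 hr at 37 degrees Celsius in a qHTS format.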

HEK293 = experiment: as above; conditions: Five cell lines viability, CellTiter-Glo ATP luminescence, 48-72 h; max response: stronger effect = lower value
Outline: as §1

HaCat = experiment: as above; conditions: Five cell lines viability, CellTiter-Glo ATP luminescence, 48-72 h; max response: stronger effect = lower value
Outline: as §1

KB-3-1 = experiment: as above; conditions: Five cell lines viability, CellTiter-Glo ATP luminescence, 48-72 h; max response: stronger effect = lower value
Outline: as §1

NIH3T3 = experiment: as above; conditions: Five cell lines viability, CellTiter-Glo ATP luminescence, 48-72 h; max response: stronger effect = lower value
Outline: as §1

HEK293T = experiment: qHTS assay to identify novel small-molecules to repurpose for Merkel cell carcinoma treatment (AID 1296009); conditions: MCC and control cell lines, CellTiter-Glo viability, 72 h; series mostly up to 44.8 µM
Outline: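 Cell viability measured by CellTiter-Glo following 72 hr compound treatment at 37 degree celsius, with NPC and MIPE libraries tested in 8- and 11-point concentration series.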
Further: nearly all actives have a fitted effect of over 60% in size.

CC1CCCC2OC2C(=O)c2c(O)cc(O)cc2CC(=O)O1 (stereo not drawn)
inactive: max response (CRL-7250) -0.57% | outcome (HEK293) | max response (HaCat) -2.51% | max response (KB-3-1) 3.41% | outcome (NIH3T3) | Potency (HEK293T)

CC(/C=C/C1(O)C2(C)COC1(C)CC(=O)C2)O[C@@H]1O[C@H](CO)[C@@H](O)[C@H](O)[C@H]1O (stereo partly drawn)
inactive: max response (CRL-7250) -2.92% | outcome (HEK293) | max response (HaCat) 3.45% | outcome (KB-3-1) | max response (NIH3T3) 3.43% | Potency (HEK293T)

OCC1OC(Oc2cc(O)c3c(c2)OC(c2ccc(O)cc2)C(O)C3)C(O)C1O (stereo not drawn)
inactive: max response (CRL-7250) -1.28% | outcome (HEK293) | max response (HaCat) -8.75% | max response (KB-3-1) 9.04% | max response (NIH3T3) 2.06% | Potency (HEK293T)

CCC(C)/C=C(C)/C=C/C1=CC2=C(Cl)C(=O)C(C)(OC(C)=O)C(=O)C2=CN1CCCC(=O)O (stereo not drawn)
inactive: outcome (CRL-7250) | outcome (HEK293) | max response (HaCat) -6.78% | outcome (KB-3-1) | max response (NIH3T3) -0.464% | Potency (HEK293T)

COc1cc([C@@H]2Oc3c(OC)cc(CCCO)cc3[C@@H]2CO[C@@H]2O[C@H](CO)[C@@H](O)[C@H](O)[C@H]2O)ccc1O
inactive: outcome (CRL-7250) | outcome (HEK293) | max response (HaCat) -11.2% | max response (KB-3-1) 9.39% | outcome (NIH3T3) | Potency (HEK293T)

C=CC1C(O[C@@H]2O[C@H](CO)[C@@H](O)[C@H](O)[C@H]2O)OC=C(C(=O)OC)C1Cc1nccc2c1[nH]c1ccccc12 (stereo partly drawn)
inactive: max response (CRL-7250) 3.98% | outcome (HEK293) | max response (HaCat) 1.01% | max response (KB-3-1) 5.15% | outcome (NIH3T3) | Potency (HEK293T)

CC1=CCC2C(C)(CO)CCCC2(C)C1CC12OC1C(O)C(CO)=CC2O (stereo not drawn)
inactive: max response (CRL-7250) 4.27% | outcome (HEK293) | max response (HaCat) -8.88% | outcome (KB-3-1) | outcome (NIH3T3) | Potency (HEK293T)

O=C(/C=C/c1ccccc1)OCC1=CC[C@@H]2C(C(=O)O)=CO[C@@H](O[C@@H]3O[C@H](CO)[C@@H](O)[C@H](O)[C@H]3O)[C@H]12
inactive: outcome (CRL-7250) | outcome (HEK293) | max response (HaCat) 0.992% | outcome (KB-3-1) | outcome (NIH3T3) | Potency (HEK293T)

O=S(=O)(Nc1ccc(C(O)(C(F)(F)F)C(F)(F)F)cc1)c1cccs1
inactive: max response (CRL-7250) 2.89% | outcome (HEK293) | max response (HaCat) 2.6% | max response (KB-3-1) 6.97% | outcome (NIH3T3) | Potency (HEK293T)

CC(=O)N[C@H](Cc1ccc(O)cc1)C(=O)N[C@H](CCCN=C(N)N)C(=O)N[C@H](Cc1ccccc1)C(N)=O (Ac-[dY]-[dR]-[dF]-NH2)
inactive: max response (CRL-7250) -2.02% | outcome (HEK293) | max response (HaCat) -6.09% | outcome (KB-3-1) | outcome (NIH3T3) | Potency (HEK293T)

OC[C@H]1O[C@@H](Oc2cc(O)cc(-c3cc4ccc(O)cc4o3)c2)[C@H](O)[C@@H](O)[C@@H]1O
inactive: max response (CRL-7250) 0.0775% | outcome (HEK293) | max response (HaCat) -4.29% | max response (KB-3-1) 4.55% | max response (NIH3T3) 4.16% | Potency (HEK293T)

O=c1ccn([C@@H]2O[C@H](CO)[C@@H](O)[C@H]2O)c(=O)[nH]1
inactive: max response (CRL-7250) -8.67% | outcome (HEK293) | max response (HaCat) 3.94% | max response (KB-3-1) 0.253% | outcome (NIH3T3) | Potency (HEK293T)

CCC[C@@H]1C[C@@H](C(=O)N[C@H](C(C)Cl)[C@H]2O[C@H](SC)[C@H](O)[C@@H](O)[C@H]2O)N(C)C1 (stereo partly drawn)
inactive: max response (CRL-7250) -2.55% | outcome (HEK293) | max response (HaCat) 1.16% | max response (KB-3-1) 7.07% | max response (NIH3T3) 3.25% | Potency (HEK293T)

C/C(=C\CCC(C(=O)O)C1CCC2(C)C3=C(CCC12C)C1(C)CCC(=O)C(C)(C)C1CC3)C(=O)O (stereo not drawn)
inactive: max response (CRL-7250) -10.7% | outcome (HEK293) | max response (HaCat) 0.998% | outcome (KB-3-1) | outcome (NIH3T3) | Potency (HEK293T)

CC(=O)OCCC(C)CCC1C(C)(O)CCC2C(C)(C)CCCC21C (stereo not drawn)
inactive: max response (CRL-7250) -8.91% | outcome (HEK293) | max response (HaCat) -0.371% | outcome (KB-3-1) | max response (NIH3T3) -3.93% | Potency (HEK293T)

CC1(C)O[C@]23C[C@H]1C[C@H](OC(=O)c1ccoc1)[C@]2(C)[C@@H](OC(=O)c1ccoc1)CCC3(C)O (stereo partly drawn)
inactive: max response (CRL-7250) 0.391% | outcome (HEK293) | max response (HaCat) 2.39% | max response (KB-3-1) 7.96% | max response (NIH3T3) -0.102% | Potency (HEK293T)

CC1(C)CC2C(C1)C1(C)CCC13OC3(CO)C2O (stereo not drawn)
inactive: max response (CRL-7250) -2.76% | outcome (HEK293) | max response (HaCat) -6.47% | outcome (KB-3-1) | max response (NIH3T3) 5% | Potency (HEK293T)

CC(O)(CC(=O)O)CC(=O)O[C@@H]1[C@@H](O)[C@H](OCCc2ccccc2)O[C@H](CO)[C@H]1O (stereo partly drawn)
inactive: max response (CRL-7250) -0.691% | outcome (HEK293) | max response (HaCat) -14.4% | max response (KB-3-1) 7.92% | max response (NIH3T3) 1.93% | Potency (HEK293T)
